Data reported in PubChem BioAssay AID2289 (National Center for Advancing Translational Sciences (NCATS), 2010).
The campaign covered roughly 340,000 compounds. About 3,300 (0.97%) were called active. About 9% were inconclusive and are not listed. Calls come from the whole dose curve; as a rule, active = well fitted inhibition curve with a large enough effect; inconclusive = small, poorly fitted or top-dose-only effect, or effect the other way; inactive = flat fitted curve, though single readings scatter. The list shows a part of the results.

Experiment: qHTS Assay for Modulators of miRNAs and/or Inhibitors of miR-21; note: nearly all actives have a fitted effect of over 55% in size
Conditions: HeLa miR-21-FLuc reporter, luciferase luminescence, 48 h; actives lower the signal
Method in brief: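 HeLa cells endogenously expressing miR-21, stably carrying CMV-driven firefly luciferase with a downstream miR-21 binding site, 2000 cells/well. Titrations up to approximately 40 uM, 48 hours; luciferase luminescence read.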
Potency is the fitted concentration of half-maximal effect.

Potency, active:
Cc1ccc2[nH]c3c(=S)nc[nH]c3c2c1 3.69 µM, Cc1cc(C(=O)N/N=C/c2cccc([N+](=O)[O-])c2)c(C)n1-c1ccccc1 6.56 µM, CC(C)c1ccc(NC(=O)c2ccccc2NC(=O)C2CC=CCC2C(=O)O)cc1 (configuration not stated) 3.69 µM, O=C(Nc1ccc(Cl)c(Cl)c1)c1ccccc1NC(=O)C1CC=CCC1C(=O)O (configuration not stated) 6.56 µM, CN(C)C=NC(=O)c1cc(C(=O)c2ccc(C(C)(C)C)cc2)c[nH]1 0.927 µM, Cn1c(CSc2ccccc2)c(C#N)c2ccccc21 14.7 µM, Cc1ccc(Nc2nc(/N=C/NO)n[nH]2)cc1C 1.85 µM, Cc1ccc(Nc2nc(/N=C/N(C)C)n[nH]2)cc1C 7.36 µM, COCn1c(-c2ccc(OC)cc2)nc2ccccc21 3.69 µM, COCn1c(COc2ccc3ccccc3c2)nc2ccccc21 2.07 µM, C=CCn1c(-c2ccc(N)cc2)nc2ccccc21 4.65 µM, O=C(c1cc(-c2ccccc2O)on1)N1CCOCC1 13.1 µM, O=C(c1cc(-c2ccccc2O)on1)N1CCCCCC1 2.07 µM, O=C(c1cc(-c2ccccc2O)on1)N1CCCCC1 0.826 µM, Cc1ccc2c(c1)NC(=O)CC(c1ccccc1)=N2 13.1 µM, CSc1ccc(/C=C/C(=O)c2c(O)cc(C)oc2=O)cc1 13.1 µM, Cc1ccc(NC(=O)CCCNC(=O)c2ccc(Cl)cc2)c(O)c1 16.5 µM, [O-]/[N+](=C\C=C\c1ccccc1)c1ccccc1 1.85 µM, CC(=O)Nc1ccc(C(=O)/C=C/c2ccc[nH]2)cc1 13.1 µM, COc1ccc(N2Cc3ccc(OC)c(OC)c3C2=O)cc1 2.07 µM, Cc1ccc(OCC(=O)Nc2ccccc2F)cc1C 4.14 µM, Cc1cccc(OCC(=O)Nc2ccccc2F)c1 6.56 µM, Cc1ccc(NC(=O)CSc2nnc(-c3cccs3)o2)cc1S(=O)(=O)N(C)C 8.26 µM, O=C(CSc1nnc(-c2ccccc2Cl)o1)Nc1ccc2c(c1)OCCO2 6.56 µM, O=C(CSCc1ccccc1Cl)Nc1ccc2c(c1)OCCO2 2.07 µM, Cc1nc(NC(=O)CSc2nnc(-c3ccc4c(c3)OCO4)o2)c(Cl)cc1Cl 16.5 µM, Cc1ccc(/C=C/C(=O)NCc2cccs2)c(C)c1 5.85 µM, COc1ccc(N(/N=C2\Sc3ccccc3C2=O)C(C)=O)cc1 0.261 µM, O=C(COC(=O)c1ccc[nH]c1=O)NCCc1ccc(Cl)cc1Cl 1.65 µM, COc1ccc(/C=C/c2nc(-c3ccccc3O)n[nH]2)cc1OC 4.65 µM, COc1ccc(/C=C/c2nc(-c3ccccc3O)n[nH]2)cc1 2.33 µM, COc1cc(C(F)(F)F)ccc1C(=O)NCCc1ccco1 7.36 µM, CCc1nc2ccc(C(=O)NCCc3ccco3)cc2nc1CC 14.7 µM, CC1CCN(C(=O)CSCc2ccc(Cl)cc2)CC1 11.7 µM, O=C(CCSc1ccccc1)N1CCN(c2ccccc2F)CC1 7.36 µM, O=C(CSCc1ccccc1)N1CCN(c2ccccc2)CC1 6.56 µM, O=C(CCSc1ccccc1)N1CCN(c2ccccc2)CC1 6.56 µM, Cc1ccc(SCCC(=O)N2CCC(C)CC2)cc1 7.36 µM, O=C(O)c1c2c(nc3ccccc13)/C(=C/c1ccc(OC(F)F)cc1)CCC2 14.7 µM, CN(C)c1ccc(/C=C2\CCCc3c2nc2ccccc2c3C(=O)O)cc1 4.65 µM, Cc1cc2nc(-c3ccc(NC(=O)C(C)C)cc3)oc2cc1C 0.369 µM, Cc1ccc2oc(-c3ccc(NC(=O)c4cccc(F)c4)c(C)c3)nc2c1 7.36 µM, Cc1ccc2oc(-c3ccc(Cl)c(NC(=O)c4cc5ccccc5o4)c3)nc2c1 5.85 µM, Cc1ccc2oc(-c3ccc(C)c(NC(=O)c4ccc(-c5ccccc5[N+](=O)[O-])o4)c3)nc2c1 8.26 µM, Cc1cc2nc(-c3ccc(NC(=O)c4cc5ccccc5o4)cc3)oc2cc1C 8.26 µM, CCc1ccc(C(=O)N/N=C/c2cccc3ccccc23)nc1 8.26 µM, C/C(=N\NC(=O)c1ccoc1C)c1ccccc1 1.85 µM, C/C(=N\NC(=O)c1ccoc1C)c1cccc2ccccc12 7.36 µM, Cc1ccc(NC(=O)c2ccoc2C)cc1C 4.14 µM, C/C(=N\NC(=O)c1ccco1)c1ccc(-c2ccccc2)cc1 2.93 µM, Cc1occc1C(=O)N/N=C/c1cnn(C)c1C 13.1 µM, C/C(CC(=O)NC(C)(C)C)=N\NC(=O)c1ccco1 6.56 µM, Cc1occc1C(=O)NNC(=S)Nc1ccccc1C(F)(F)F 8.26 µM, C/C(=N/NC(=O)c1ccoc1C)c1ccc(N2CCOCC2)cc1 0.927 µM, Cc1occc1C(=O)N/N=C/c1cccc2ccccc12 2.07 µM, Cc1occc1C(=O)NNC(=O)c1ccccc1C(=O)O 1.17 µM, O=[N+]([O-])c1ccccc1-c1cc(-c2ccccc2O)n[nH]1 2.07 µM, c1nc(NCCN2CCOCC2)c2c3c(sc2n1)CCCCC3 16.5 µM, Cc1ccc(O)c(NC(=O)c2cc(-c3ccccc3)on2)c1 2.61 µM, Cc1ccc(O)c(NC(=O)c2cc(-c3cccs3)on2)c1 4.65 µM, Cc1ccc(O)c(NC(=O)c2cc(-c3ccco3)on2)c1 13.1 µM, O=C(Nc1cc(Cl)ccc1O)c1cc(-c2ccco2)on1 16.5 µM, Cc1cc(NCc2ccccn2)ccc1Br 9.27 µM, COc1ccc(-c2nc(C#N)c(NCCc3ccccc3)o2)cc1 9.27 µM, CC(C)(C)c1ccc(-c2nc(C#N)c(NCc3ccncc3)o2)cc1 4.14 µM, COc1ccc(-c2nc(C#N)c(NCCCn3ccnc3)o2)cc1OC 16.5 µM, COc1ccc(-c2nc(C#N)c(NCc3ccc(C)cc3)o2)cc1OC 7.36 µM
